Measurements reported in PubChem BioAssay AID1159580 (chemical genetic matrix, 2015).
In all, about 5,500 compounds went through this assay and about 2,000 (36%) were called active. Roughly 18% stayed inconclusive and do not appear here. Rule as the data show it: active = normalized growth mostly below about 0.91 (no sharp cut-off); inconclusive = no clear call, values can overlap the other calls; inactive = mostly above about 0.92. The list shows a part of the results.

Test: chemical genetic growth profiling, strain panel (AID 1159580);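 also: tested at 20 µM; growth read once vehicle control cultures reached saturation at 30 °C; 1 = growth at the plate median or of vehicle wells; lower values mean less growth of the strain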
Settings: growth OD

Measured: normalized growth

NCC(O)CC(=O)O (centres undefined)
inactive: S. cerevisiae deletion strains, locus YKL009W, strain mrt4, stronger effect = lower value 0.991 | S. cerevisiae deletion strains, locus YKL068W, stronger effect = lower value 0.999 | S. cerevisiae deletion strains, locus YKL085W, strain MDH1 (second series), stronger effect = lower value 1 | S. cerevisiae deletion strains, locus YKL085W, strain MDH1, stronger effect = lower value 1 | S. cerevisiae deletion strains, locus YKL160W, strain elf1, stronger effect = lower value 1.02 | S. cerevisiae deletion strains, locus YKL190W, strain CNB1, stronger effect = lower value 1.02 | S. cerevisiae deletion strains, locus YKR001C, strain vps1, stronger effect = lower value 1 | S. cerevisiae deletion strains, locus YKR026C, strain gcn3, stronger effect = lower value 0.959 | S. cerevisiae deletion strains, locus YKR091W, strain srl3, stronger effect = lower value 0.974 | S. cerevisiae deletion strains, locus YLL001W, strain dnm1, stronger effect = lower value 0.987 | S. cerevisiae deletion strains, locus YLL026W, stronger effect = lower value 0.996 | S. cerevisiae deletion strains, locus YLL041C, strain sdh2, stronger effect = lower value 1 | S. cerevisiae deletion strains, locus YLR027C, strain aat2, stronger effect = lower value 0.97 | S. cerevisiae deletion strains, locus YLR039C, strain RIC1, stronger effect = lower value 1.04 | S. cerevisiae deletion strains, locus YLR058C, strain SHM2, stronger effect = lower value 1.02 | S. cerevisiae deletion strains, locus YLR102C, strain apc9, stronger effect = lower value 1 | S. cerevisiae deletion strains, locus YLR113W, strain HOG1, stronger effect = lower value 0.976 | S. cerevisiae deletion strains, locus YLR221C, strain rsa3, stronger effect = lower value 1.01 | S. cerevisiae deletion strains, locus YLR258W, strain gsy2, stronger effect = lower value 1 | S. cerevisiae deletion strains, locus YLR262C, strain YPT6 (second series), stronger effect = lower value 1 | S. cerevisiae deletion strains, locus YLR262C, strain YPT6, stronger effect = lower value 1.03 | S. cerevisiae deletion strains, locus YLR268W, strain sec22, stronger effect = lower value 0.998 | S. cerevisiae deletion strains, locus YLR320W, strain mms22, stronger effect = lower value 1 | S. cerevisiae deletion strains, locus YLR330W, strain CHS5, stronger effect = lower value 1.01 | S. cerevisiae deletion strains, locus YLR342W, strain FKS1 (second series), stronger effect = lower value 1.02 | S. cerevisiae deletion strains, locus YLR342W, strain FKS1, stronger effect = lower value 0.968 | S. cerevisiae deletion strains, locus YLR357W, strain rsc2, stronger effect = lower value 0.972 | S. cerevisiae deletion strains, locus YLR370C, strain arc18, stronger effect = lower value 0.973 | S. cerevisiae deletion strains, locus YLR371W, strain rom2, stronger effect = lower value 1 | S. cerevisiae deletion strains, locus YLR384C, strain iki3, stronger effect = lower value 0.979 | S. cerevisiae deletion strains, locus YLR418C, strain cdc73, stronger effect = lower value 0.988 | S. cerevisiae deletion strains, locus YML016C, strain PPZ1, stronger effect = lower value 1.01 | S. cerevisiae deletion strains, locus YML032C, strain rad52, stronger effect = lower value 1.01 | S. cerevisiae deletion strains, locus YML120C, strain ndi1, stronger effect = lower value 0.994 | S. cerevisiae deletion strains, locus YML124C, strain tub3, stronger effect = lower value 1 | S. cerevisiae deletion strains, locus YMR058W, strain fet3, stronger effect = lower value 0.972 | S. cerevisiae deletion strains, locus YMR078C, strain ctf18, stronger effect = lower value 1 | S. cerevisiae deletion strains, locus YMR125W, strain sto1, stronger effect = lower value 0.958 | S. cerevisiae deletion strains, locus YMR129W, stronger effect = lower value 0.978 | S. cerevisiae deletion strains, locus YMR205C, strain PFK2, stronger effect = lower value 0.965 | S. cerevisiae deletion strains, locus YMR223W, strain ubp8, stronger effect = lower value 1 | S. cerevisiae deletion strains, locus YMR231W, strain pep5, stronger effect = lower value 0.968 | S. cerevisiae deletion strains, locus YMR263W, strain SAP30, stronger effect = lower value 1.01 | S. cerevisiae deletion strains, locus YMR307W, strain GAS1, stronger effect = lower value 0.988 | S. cerevisiae deletion strains, locus YNL067W, strain RPL9B, stronger effect = lower value 1.01 | S. cerevisiae deletion strains, locus YNL071W, strain lat1, stronger effect = lower value 0.981 | S. cerevisiae deletion strains, locus YNL128W, strain TEP1, stronger effect = lower value 1.02 | S. cerevisiae deletion strains, locus YNL183C, strain NPR1, stronger effect = lower value 0.931 | S. cerevisiae deletion strains, locus YNL209W, strain ssb2, stronger effect = lower value 0.985 | S. cerevisiae deletion strains, locus YNL233W, strain BNI4, stronger effect = lower value 1.04 | S. cerevisiae deletion strains, locus YNL248C, strain rpa49, stronger effect = lower value 1.02 | S. cerevisiae deletion strains, locus YNL250W, strain rad50, stronger effect = lower value 0.99 | S. cerevisiae deletion strains, locus YNL271C, strain bni1, stronger effect = lower value 0.992 | S. cerevisiae deletion strains, locus YNL298W, strain CLA4, stronger effect = lower value 0.992 | S. cerevisiae deletion strains, locus YNL307C, strain MCK1, stronger effect = lower value 1.01 | S. cerevisiae deletion strains, locus YNL322C, strain KRE1 (second series), stronger effect = lower value 0.958 | S. cerevisiae deletion strains, locus YNL322C, strain KRE1, stronger effect = lower value 1.02 | S. cerevisiae deletion strains, locus YNR049C, strain mso1, stronger effect = lower value 0.983 | S. cerevisiae deletion strains, locus YNR052C, strain pop2, stronger effect = lower value 1 | S. cerevisiae deletion strains, locus YOL006C, strain TOP1, stronger effect = lower value 0.988 | S. cerevisiae deletion strains, locus YOL012C, strain htz1 0.788 | S. cerevisiae deletion strains, locus YOL147C, strain pex11, stronger effect = lower value 1 | S. cerevisiae deletion strains, locus YOR001W, strain rrp6, stronger effect = lower value 1.02 | S. cerevisiae deletion strains, locus YOR061W, strain CKA2, stronger effect = lower value 1.01 | S. cerevisiae deletion strains, locus YOR069W, strain VPS5, stronger effect = lower value 1.01 | S. cerevisiae deletion strains, locus YOR070C, strain gyp1, stronger effect = lower value 0.991 | S. cerevisiae deletion strains, locus YOR080W, strain dia2, stronger effect = lower value 0.979 | S. cerevisiae deletion strains, locus YOR083W, strain WHI5, stronger effect = lower value 1.03 | S. cerevisiae deletion strains, locus YOR106W, strain vam3, stronger effect = lower value 0.978 | S. cerevisiae deletion strains, locus YOR136W, strain idh2, stronger effect = lower value 1 | S. cerevisiae deletion strains, locus YOR144C, strain elg1, stronger effect = lower value 0.999 | S. cerevisiae deletion strains, locus YOR184W, strain ser1, stronger effect = lower value 1 | S. cerevisiae deletion strains, locus YOR231W, strain MKK1, stronger effect = lower value 1.02 | S. cerevisiae deletion strains, locus YOR265W, strain rbl2, stronger effect = lower value 0.989 | S. cerevisiae deletion strains, locus YOR270C, strain vph1, stronger effect = lower value 0.987 | S. cerevisiae deletion strains, locus YOR290C, strain snf2, stronger effect = lower value 0.938 | S. cerevisiae deletion strains, locus YOR316C, strain cot1, stronger effect = lower value 1.01 | S. cerevisiae deletion strains, locus YPL051W, strain arl3, stronger effect = lower value 1.02 | S. cerevisiae deletion strains, locus YPL078C, strain atp4, stronger effect = lower value 0.998 | S. cerevisiae deletion strains, locus YPL106C, strain sse1, stronger effect = lower value 0.985 | S. cerevisiae deletion strains, locus YPL240C, strain hsp82, stronger effect = lower value 1 | S. cerevisiae deletion strains, locus YPL241C, strain CIN2, stronger effect = lower value 1.01 | S. cerevisiae deletion strains, locus YPL256C, strain CLN2, stronger effect = lower value 1.01 | S. cerevisiae deletion strains, locus YPR119W, strain clb2, stronger effect = lower value 0.996 | S. cerevisiae deletion strains, locus YPR141C, strain kar3, stronger effect = lower value 0.994 | S. cerevisiae deletion strains, locus YPR163C, strain tif3, stronger effect = lower value 0.993 | S. cerevisiae deletion strains, locus YPR167C, strain met16, stronger effect = lower value 0.995 | S. cerevisiae deletion strains, strain wtn01, stronger effect = lower value 0.99 | S. cerevisiae strains, strain wild type, stronger effect = lower value 1.02
